# CSC inhib – cancer stem cell inhibition; cancer stem cell-like cells viability, luminescence; inhibition, % at 7.5 µM; 300,000 tested, 1.1% active; in the data active = inhibition above about 75%; inconclusive = no clear call, values can overlap the other calls; tested in HMLE shEcad cells
# MPTP inh – blocks calcium-induced mitochondrial swelling; 360,000 tested, 1.4% active; isolated mouse mitochondria, Ca2+ swelling absorbance, 30 min; inhibition, % at 10 µM;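 active = inhibition of 50% or more, scaled per plate between neutral and stimulator controls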
# Gli-Sufu block – blocks Gli-Sufu signaling in a luciferase reporter; Sufu-KO-LIGHT fibroblasts, Gli luciferase reporter luminescence; inhibition, % at 5 µM; 340,000 tested, 0.74% active; AID 588413;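 active = inhibition above about 55%, limit read from the data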
# GRIN3A LBD mod – NR3A (human) ligand-binding domain modulation | NR3A LBD differential scanning fluorimetry, Tm shift; 0% = protein alone, 100% = glycine-bound protein | AID 1259313 | 340,000 tested, 2.5% active | Tm shift relative to glycine control, % at 25 µM;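 active = melting temperature shift of at least 10% of the positive control shift, at one fixed dose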
# Mdm2-MdmX inh – disrupts the human Mdm2-MdmX interaction; 330,000 tested, 3% active; AID 485346; O15151+Q00987; inhibition, % at 8 µM; SaOS-2 split-luciferase Mdm2/MdmX complementation, luminescence;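 active = inhibition of at least 50% at 8 µM in the primary screen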
# Target sequence (O15151 whole entry, looked up): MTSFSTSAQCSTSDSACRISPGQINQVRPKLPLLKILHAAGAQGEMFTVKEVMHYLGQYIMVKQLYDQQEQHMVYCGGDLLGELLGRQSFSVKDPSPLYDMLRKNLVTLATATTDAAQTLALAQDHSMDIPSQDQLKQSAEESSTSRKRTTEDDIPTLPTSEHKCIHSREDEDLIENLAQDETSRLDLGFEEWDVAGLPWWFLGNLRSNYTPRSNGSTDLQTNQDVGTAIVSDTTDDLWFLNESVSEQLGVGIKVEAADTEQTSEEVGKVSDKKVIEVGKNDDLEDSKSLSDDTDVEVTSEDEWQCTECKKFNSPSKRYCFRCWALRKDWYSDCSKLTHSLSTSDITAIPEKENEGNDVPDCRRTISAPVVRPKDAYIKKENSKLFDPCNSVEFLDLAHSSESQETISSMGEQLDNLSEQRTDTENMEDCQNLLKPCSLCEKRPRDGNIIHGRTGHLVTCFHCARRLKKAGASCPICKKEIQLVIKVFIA
# Target sequence (Q00987 whole entry, looked up): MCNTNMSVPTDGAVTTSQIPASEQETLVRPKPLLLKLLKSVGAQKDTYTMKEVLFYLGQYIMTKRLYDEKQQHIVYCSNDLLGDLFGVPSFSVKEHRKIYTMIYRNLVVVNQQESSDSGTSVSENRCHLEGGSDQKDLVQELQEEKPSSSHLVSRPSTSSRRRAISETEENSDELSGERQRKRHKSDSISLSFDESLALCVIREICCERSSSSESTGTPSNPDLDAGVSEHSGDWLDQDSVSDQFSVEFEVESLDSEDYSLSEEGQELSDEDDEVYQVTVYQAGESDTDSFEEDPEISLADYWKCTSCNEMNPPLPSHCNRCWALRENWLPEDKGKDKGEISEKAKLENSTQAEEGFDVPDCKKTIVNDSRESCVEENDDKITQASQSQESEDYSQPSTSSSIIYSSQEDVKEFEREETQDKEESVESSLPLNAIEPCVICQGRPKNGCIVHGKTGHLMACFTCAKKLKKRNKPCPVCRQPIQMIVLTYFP
# Beta apoptosis – beta cell apoptosis inhibition; INS-1E cytokine-induced death, ATP luminescence, 48 h; percent of positive-control rescue, neutral wells zero; 300,000 tested, 0.8% active; protection from apoptosis, % (concentration not given with the values);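 active = Every replicate reaches about 75%, or at least half do and their mean reaches it too, limit read from the data; inconclusive = At least half of replicates reach the limit but their mean does not; inactive = Under half of replicates reach the limit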;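 note: higher means more ATP so stronger rescue from cytokine killing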
# A number is an active result; 0 = inactive; ? = inconclusive; - = not tested or not shown. In the library only some 6.6% were active in any assay of this set; here they are far more common.
SMILES,CSC inhib,MPTP inh,Gli-Sufu block,GRIN3A LBD mod,Mdm2-MdmX inh,Beta apoptosis
CC1CN(CCCCOc2cccc(Oc3ccccc3)c2)CC(C)O1 (stereo unspecified),195,0,0,0,0,0
COc1ccc(NC(=O)c2cccc(OS(=O)(=O)N(C)C)c2)cc1,-,0,0,12,0,0
Cc1c(C#N)c(NC(=O)c2cccc(Cl)c2)n(Cc2ccccc2)c1C,0,0,0,0,0,0
COc1ccc(CN2CCN(CCSc3ccc(C)cc3)CC2)c(OC)c1OC,0,0,0,0,0,123
O=[N+]([O-])c1cccc(/C=C/c2nc3ccc([N+](=O)[O-])cc3[nH]2)c1,0,0,0,16,0,0
CN(C(=S)Nc1ccc(Oc2ccccc2)cc1)c1ccc(O)cc1,0,0,0,0,-,0
N=C1S/C(=C\c2ccc(O)cc2)C(=O)N1c1ccc(F)cc1,0,0,0,21.6,0,-
CCOCCCNc1ncnc2c1[nH]c1ccccc12,0,0,0,0,0,78.3
COc1ccc(N=CC2CCCCC2=O)c([N+](=O)[O-])c1 (stereo unspecified),-,0,0,0,-,-
O=C(OCC(=O)N1N=C(c2ccc(Cl)cc2)CC1c1ccco1)c1cncc(Br)c1 (stereo unspecified),0,0,0,0,0,0
CCOc1ccc(Cn2nnc(-c3ccc(S(C)(=O)=O)cc3)n2)cc1OCC,0,0,0,0,0,0
Cc1cccc(NC(=O)c2ccc(COc3ccccc3)o2)n1,0,0,0,0,0,0
NS(=O)(=O)c1ccc(NS(=O)(=O)c2ccc(NC(=O)c3ccc(-c4ccccc4)cc3)cc2)cc1,0,0,0,23.5,0,0
Cc1nc2ccccc2c2oc(C(=O)Nc3ccc4c(c3)OCCO4)cc12,0,0,0,0,0,0
COc1ccc(CN(Cc2ccc(C(=O)O)cc2)C(=S)Nc2ccc(C)cc2)cc1OC,0,0,0,0,0,0
COc1ccc(OC)c(-c2cn(S(=O)(=O)c3ccccc3)nc2N)c1,0,0,-,17,0,0
O=C(Nc1cccc(Cl)c1N1CCCC1)c1ccc([N+](=O)[O-])o1,100,0,0,0,0,0
COc1ccc(CN2C(=O)CCC2(C)c2nnnn2Cc2ccccc2)cc1 (stereo unspecified),-,0,-,-,-,-
COc1cccc(OC)c1C(=O)Nc1cccc(S(=O)(=O)Nc2ccccc2Cl)c1,0,0,0,0,0,0
O=C1/C(=C\c2ccc(O)cc2)SC(=S)N1c1cccnc1,0,0,0,29.3,0,0
O=C(Nc1ccccc1N1CCOCC1)c1ccc([N+](=O)[O-])o1,0,0,0,19,0,0
O=C(NCc1cccc(C(F)(F)F)c1)c1ccc2sc(C3=C[C@@H](O)[C@@H](O)[C@@H](CO)O3)nc2c1,-,0,-,-,-,-
CCOC(=O)c1cnc2ccc(C)cc2c1Sc1ccc(F)cc1,0,0,0,19,0,0
COc1ccccc1-n1c(-c2cc(-c3ccc(F)cc3)n[nH]2)n[nH]c1=S,0,0,0,18.9,0,0
COc1cccc(C(=O)Nc2ccc(NC(=O)c3cc4ccccc4o3)c(OC)c2)c1,0,0,0,23,0,0
SMILES,CSC inhib,MPTP inh,Gli-Sufu block,GRIN3A LBD mod,Mdm2-MdmX inh,Beta apoptosis
Cn1cc(CN2CCCC(C(=O)c3ccc(-c4ccccc4)cc3)C2)cn1 (stereo unspecified),0,0,0,0,0,0
Cc1cc(C)c2nc(NCc3ccccc3O)sc2c1,0,0,0,27.3,0,0
Cc1cccc(Oc2nc(-c3ccccn3)nc3ccccc23)c1,0,0,0,0,0,81
O=C(CSc1nc2nc3c(cc2c(=O)n1-c1ccccc1)CCCC3)Nc1cccc2ccccc12,0,0,0,0,0,0
O=C(Nc1ccc(Cl)c(Cl)c1)Nc1ccccc1C(=O)O,0,0,0,18,0,0
Cc1[nH]c2ccccc2c1/C=C/C(=O)c1ccncc1,0,0,0,0,0,0
Cc1ccc(NC(=O)c2cccc(C(=O)Nc3ccc(C)cc3C(=O)O)c2)c(C(=O)O)c1,0,0,0,25,0,0
O=C(CCCc1nc(-c2ccc(Cl)cc2)no1)NC1CCCC1,0,0,0,0,0,107
Cc1cccc(COC(=O)Nc2ccc(NC(=O)c3ccccc3Cl)cc2)c1,0,0,0,0,0,0
COc1cc2c(cc1NC(=O)C(C)N1CCN(S(=O)(=O)c3ccc(C)c(C)c3)CC1)oc1ccccc12 (stereo unspecified),0,0,0,0,0,0
O=S(=O)(CC(CN1CCCCC1)N1CCCCC1)c1ccc2ccccc2c1 (stereo unspecified),-,0,0,0,-,-
COc1ccc(/C=C/c2nc(N)nc(-c3ccccc3O)n2)cc1,0,0,0,72.3,0,0
COc1cc(S(=O)(=O)N2CCCCCC2)c(OC)cc1Br,79,0,0,0,0,0
CCN(CC)CCNC(=O)c1ccc(NC(=O)Cc2ccc(OC)c(S(=O)(=O)N3CCOCC3)c2)cc1,-,0,0,0,-,-
CCCC1(c2ccccc2)NC(=O)N(CC(=O)Nc2cc(C)ccc2OC)C1=O (stereo unspecified),0,0,0,0,0,93
CC1(C)CC(=O)C2=C(C1)NC(SCC(N)=O)=C(C#N)C21CCCCC1,0,0,0,16,0,0
CSc1ccc(/C=N/NC(=O)c2cccs2)cc1,0,0,0,13,0,0
CC(=O)NN1C(=O)c2ccc3c4c(ccc(c24)C1=O)C(=O)N(NC(C)=O)C3=O,0,0,0,0,0,108
CCOC(=O)c1snc(-c2ccc(F)cc2)c1N,0,0,0,14.2,0,0
C[C@H]1CN([C@@H](C)CO)C(=O)c2cc(Br)cnc2O[C@@H]1CN(C)S(=O)(=O)c1cn(C)cn1,-,0,-,-,-,-
O=C(CNC(=O)OCc1ccccc1)Oc1ccc2ccc(=O)oc2c1,0,0,0,0,0,0
O=c1c2ccccc2nc(/C=C/c2ccc(Br)cc2)n1CCCO,0,0,0,0,0,0
O=[N+]([O-])c1ccc(S(=O)(=O)Nc2cccc(-c3ccc(N4CCOCC4)nn3)c2)cc1,0,0,0,72,0,0
COc1ccc(NC(=O)c2ccc(C#N)cc2)cc1NS(=O)(=O)c1ccc(F)cc1,0,0,0,0,0,0
Cc1ccccc1S(=O)(=O)Cc1ccc(C(=O)NC2CCCCC2)o1,0,0,0,0,0,0
SMILES,CSC inhib,MPTP inh,Gli-Sufu block,GRIN3A LBD mod,Mdm2-MdmX inh,Beta apoptosis
C=CC(=O)NCC1OCCc2ccccc21 (stereo unspecified),0,0,0,0,0,0
O=C(COc1ccc(Br)cc1)N1CCOCC1,0,0,0,0,0,0
CCOC(=O)/C(C#N)=C/c1c(Oc2cc(C)cc(C)c2)nc2ccccn2c1=O,0,0,0,14.8,0,0
CCc1ccc(C(=O)NNC(=O)c2ccc(=O)n(C)n2)cc1,0,0,0,0,0,0
Cc1cc(O)c(-c2cc(C(=O)Nc3ccc(S(=O)(=O)N4CCOCC4)cc3)[nH]n2)cc1C,0,0,0,32.3,0,0
COc1cccc(NC(=O)Cc2csc(NC(=O)Nc3ccccc3OC)n2)c1,0,0,0,29,0,-
COc1cccc(C(=O)Nc2ccc3ccccc3c2)c1,0,0,0,30,0,0
CCC(Cc1ccccc1)NS(=O)(=O)c1ccc2c(c1)NC(=O)C(C)S2 (stereo unspecified),0,0,0,0,0,0
